Assay results reported in PubChem BioAssay (NCATS).
Records with an inconclusive call do not appear. Activity calls are given as the source filed them. Unless noted, calls follow the shape of the dose curve; as a rule, active = well fitted curve in the direction sought with a large enough effect; inconclusive = small, poorly fitted or top-dose-only effect, or another doubt; inactive = no such curve, though single readings can be large; an effect the other way counts as inactive or inconclusive.

Experiments:
[1] = biological target: Lysosomal acid glucosylceramidase (Homo sapiens) (UniProt P04062); test: Glucocerebrosidase-p2 (AID 348; in the data active = potency below about 10 µM; also: potency is read from the fitted curve at half-maximal effect); details: purified GBA, blue fluorogenic substrate, 40 min
Outline: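 Normal human glucocerebrosidase (0.2 nM) with blue fluorogenic substrate (80 uM final) in citrate/phosphate pH 5.9 with 10mM sodium taurocholate, 0.01% tween-20; 40 min RT, NaOH/glycine stop; fluorescence Ex 365/Em 440; AC50 from a titration from 0.6 nM upwards.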

[2] = AP1 Signaling Pathway (AID 357; active = well fitted curve in either direction with a large enough effect, not every such curve was filed as active;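 also: ME-180 reporter cells stimulated with EGF at its EC50 level; % is scaled to controls: 0 for no effect and ±100 for the full control effect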); details: ME-180 AP-1-bla reporter, EGF-induced, beta-lactamase ratio, 5 h; at 7.69 µM (top of the series) unless noted
Outline: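 Titration-series screen for positive or negative modulators of EC50 EGF-induced signaling in ME-180 cells carrying an AP-1-driven beta-lactamase reporter. After 5 hours at 37 degrees Celsius, CCF4 460nm/530nm emission ratio gave %Activity; AC50 values derived.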

[3] = biological target: Cytochrome P450 1A2 (Homo sapiens) (UniProt P05177); test: p450-cyp1a2 (AID 410; calls by dose curve; also: potency is read from the fitted curve at half-maximal effect); details: recombinant CYP1A2, luciferin-ME demethylation, luminescence; series mostly up to 57 µM
Outline: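 Luminescent demethylation readout: Luciferin-ME (100uM, equal to Km) turned over by 20nM CYP1A2 for 60 min at room temperature after NADPH regeneration addition, following 10 min compound preincubation. Normalization used 57 uM furafylline as full inhibition.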

[4] = Stat Signaling Pathway (AID 446; active = well fitted curve in either direction with a large enough effect, not every such curve was filed as active;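 also: ME-180 cervical cancer cells given 40 pM IL-6 alongside compound; SIE-controlled beta-lactamase reporter measured as 460/530 nm FRET emission ratio; % is scaled to controls: 0 for no effect and ±100 for the full control effect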); details: ME-180 (cervical carcinoma) SIE beta-lactamase reporter, IL-6 stimulated, 5 h; at 7.69 µM (top of the series) unless noted
Outline: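 Emission at 460 and 530 nm (excitation 405 nm) reports SIE-controlled beta-lactamase in ME-180 cells. Cells received compound with 40 pM IL-6 for 5 hrs at 37 C; data scaled between 300 pM IL-6 and 125 nM JAK-inhibitor controls.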

[5] = biological target: Glucocorticoid receptor (Homo sapiens) (UniProt P04150); test: GR-GFP Redistribution (AID 450;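 active = compounds whose dose series gives a full or clear partial fitted curve of increased nuclear translocation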; also: potency is read from the fitted curve at half-maximal effect); details: U2OS GR-GFP nuclear translocation, laser cytometry, 2 h
[6] = biological target: Glucocorticoid receptor (Homo sapiens) (UniProt P04150); test: GR-EFC Redistribution (AID 451; calls by dose curve; also: potency is read from the fitted curve at half-maximal effect); details: CHO-K1 GR-EFC translocation, beta-gal luminescence, 2 h
Outline: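 Translocation of GR-ED fusion to nuclear EA restores b-gal, read by luminescence after 1 h room-temperature detection. Engineered CHO-K1 biosensor cells, 1,000/well, exposed 2 h at 37 C to titrations up to 46 uM final.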

[7] = biological target: Mitogen-activated protein kinase 10 (Mus musculus) (UniProt Q61831); test: JNK3 AlphaScreen Assay (AID 530; active = well fitted curve in either direction with a large enough effect, not every such curve was filed as active;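 also: kinase came from lysate of stimulated human HepG2 cells; signal reports phosphorylation of biotinylated GST-cJun 1-79 at Ser73 with 10 µM ATP; % is scaled to controls: 0 for no effect and ±100 for the full control effect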); details: JNK3 lysate, c-Jun phosphorylation; series mostly up to 57.1 µM
Outline: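 qHTS titrations with 15 min compound pre-incubation before adding ATP (10 uM final). Read-out: AlphaScreen of Ser73-phosphorylated biotin-GST-cJun using HepG2 lysate JNK3 activated by IL-1β and TNFα.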

[8] = biological target: 3',5'-cyclic-AMP phosphodiesterase 4B (Homo sapiens) (UniProt Q07343); test: qHTS Assay for Inhibitors of PDE-IV (AID 607; active = well fitted activation curve with a large enough effect in the main read-out, with a control signal flat, not every such curve was filed as active; also: % of control where 0% means no effect); details: HEK293 ACTOne CNG channel cells, membrane potential fluorescence; series mostly up to 22.9 µM
Outline: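 The readout is membrane depolarisation from a cAMP-sensing CNG channel, detected with a potential dye at ex 535/em 590. Cells were HEK293-derived (endogenous PDE-IV) at 1000 cells/well, titrated up to 22.9 uM final.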

[9] = biological target: Cytochrome P450 3A4 (Homo sapiens) (UniProt P08684); test: qHTS Assay for Inhibitors and Substrates of Cytochrome P450 3A4 (AID 884); details: recombinant CYP3A4, Luciferin-PPXE luminescence; series mostly up to 57.1 µM; also: potency is read from the fitted curve at half-maximal effect; nearly all actives have a fitted effect of over 50% in size
Outline: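 Luminescent readout of luciferin produced by CYP3A4 (20 nM) dealkylation of Luciferin-PPXE, 25 uM (its KM). NADPH-driven reaction ran 60 min at RT after 10 min compound preincubation; data scaled to 57 uM ketoconazole as 100% inhibition.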

[10] = biological target: Cytochrome P450 3A4 (Homo sapiens) (UniProt P08684); test: qHTS Assay for Activators of Cytochrome P450 3A4 (AID 885); details: recombinant CYP3A4, Luciferin-PPXE luminescence, 60 min; series mostly up to 57.1 µM; also: nearly all actives have a fitted effect of over 65% in size
Outline: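 Activators are scored by enhanced luminescence from CYP3A4 conversion of luciferin-PPXE (25uM, equal to KM) to luciferin, after 60 min at RT with an NADPH-regenerating system.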

[11] = biological target: Cytochrome P450 2C19 (Homo sapiens) (UniProt P33261); test: qHTS Assay for Inhibitors and Substrates of Cytochrome P450 2C19 (AID 899); details: recombinant CYP2C19, luciferin-H EGE luminescence; series mostly up to 57.1 µM; also: potency is read from the fitted curve at half-maximal effect; nearly all actives have a fitted effect of over 60% in size
Outline: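 5nM enzyme + 10uM Luciferin-H EGE (=KM), 50mM KPO4; cpd pin-transferred, 10 min 37C; NADPH regen, 60 min 37C; stopped w/ luciferin detection reagent, 20 min; luminescence. Normalized to 57uM ketoconazole (AC100).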

[12] = qHTS Assay for Lipid Storage Modulators (AID 1519; calls by dose curve); details: Drosophila S3 cells, BODIPY lipid droplet/cell ratio, laser cytometry, cells loaded with oleic acid; for activity change, negative = inhibition: at 57.5 µM (top of the series)
Outline: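 Cells seeded at 5,000 per well were treated with compounds over a concentration series and loaded with oleic acid (400 uM, as added). Lipid droplet fluorescence (488 nm excitation, 500-530 nm channel) was read by laser-scanning cytometry and normalized to 20 uM Triacsin C.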

[13] = biological target: Dual specificity protein kinase CLK4 (Homo sapiens) (UniProt Q9HAZ1); test: qHTS Assay for Inhibitors of CDC-like Kinase 4 (Kinase-Glo Assay) (AID 1770); details: recombinant Clk4, Kinase-Glo ATP depletion luminescence; series mostly up to 66.7 µM; also: % is scaled to controls: 0 for no effect and ±100 for the full control effect; nearly all actives have a fitted effect of over 65% in size
Outline: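 Inhibition was judged from remaining ATP, measured by Ultra-Glo luciferase bioluminescence after Clk4 (25 nM) had acted on RS peptide at 1 uM ATP for 4.5 hours, room temperature.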

[14] = biological target: Dual specificity protein kinase CLK4 (Homo sapiens) (UniProt Q9HAZ1); test: qHTS Assay for Inhibitors of CDC-like Kinase 4 (ADP-Glo Assay) (AID 1771); details: recombinant CLK4, ADP-Glo luminescence; series mostly up to 80 µM; also: % is scaled to controls: 0 for no effect and ±100 for the full control effect; nearly all actives have a fitted effect of over 70% in size
Outline: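 ADP production was read by ADP-Glo luminescence after residual ATP depletion, following 1 h room-temperature reaction of 25 nM Clk4, 1 uM ATP and 100 uM RS peptide with MgCl2, EGTA, DTT and Triton X-100.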

[15] = biological target: Dual specificity protein kinase CLK4 (Homo sapiens) (UniProt Q9HAZ1); test: qHTS Assay for Inhibitors of CDC-like Kinase 4 (ADP-FP Assay) (AID 1795); details: Transcreener ADP fluorescence polarization; series mostly up to 50 µM;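 also: recombinant human CLK4 phosphorylating RS repeat peptide at 1 µM ATP; % is scaled to controls: 0 for no effect and ±100 for the full control effect; nearly all actives have a fitted effect of over 60% in size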
Outline: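 Inhibition of ADP formation by 6.25 nM Clk4 is measured using 1 uM ATP and 100 uM RS repeat peptide over one hour. Produced ADP displaces a fluorescent tracer from antibody, lowering polarization.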

[16] = biological target: Ubiquitin carboxyl-terminal hydrolase 1 (Homo sapiens) (UniProt O94782); test: Inhibitors of USP1/UAF1: Pilot qHTS (AID 504865); details: purified USP1/UAF1, Ub-rhodamine cleavage fluorescence; series mostly up to 54.9 µM;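 also: rhodamine fluorescence freed from ubiquitin-rhodamine substrate followed over time; top concentration of the series differs between compounds; % is scaled to controls: 0 for no effect and ±100 for the full control effect; nearly all actives have a fitted effect of over 35% in size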
Outline: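 Kinetic fluorescence assay: 1nM USP1/UAF1, 15 min compound preincubation, then 150nM Ub-Rho; 480/540 nm.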

[17] = Primary qHTS for small molecule stabilizers of the endoplasmic reticulum resident proteome: Secreted ER Calcium Modulated Protein (SERCaMP) assay (AID 1508630); details: SH-SY5Y GLuc-SERCaMP (Gaussia luciferase released on ER calcium loss) secretion, thapsigargin, luminescence; series mostly up to 38.4 µM; also: % is scaled to controls: 0 for no effect and ±100 for the full control effect
Outline: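 The SH-SY5Y reporter protocol was run at 3 concentrations up to 38.3 uM (primary) or 11 concentrations (follow-up): 16 h compound, 100 nM thapsigargin for 4 h, then extracellular luciferase luminescence.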

[18] = NFAT Signaling Pathway (AID 444; active = well fitted curve in either direction with a large enough effect, not every such curve was filed as active); details: Jurkat NFAT-bla M1, carbachol, beta-lactamase ratio, 5 h; at 7.69 µM (top of the series) unless noted
Outline: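 Read-out: CCF4 FRET ratio (460 nm/530 nm) after 1 h RT dye loading, used for %activity and AC50 from titration series. Cells: Jurkat NFAT-β-lactamase/M1 line, treated with compound plus 1 uM carbachol for 5 h, 37 °C.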

[19] = measured here: cell count channel max response
[20] = measured here: lipid channel max response

Chain of Glucocorticoid receptor (Homo sapiens) (P04150 whole entry, looked up, the tested form may be a part): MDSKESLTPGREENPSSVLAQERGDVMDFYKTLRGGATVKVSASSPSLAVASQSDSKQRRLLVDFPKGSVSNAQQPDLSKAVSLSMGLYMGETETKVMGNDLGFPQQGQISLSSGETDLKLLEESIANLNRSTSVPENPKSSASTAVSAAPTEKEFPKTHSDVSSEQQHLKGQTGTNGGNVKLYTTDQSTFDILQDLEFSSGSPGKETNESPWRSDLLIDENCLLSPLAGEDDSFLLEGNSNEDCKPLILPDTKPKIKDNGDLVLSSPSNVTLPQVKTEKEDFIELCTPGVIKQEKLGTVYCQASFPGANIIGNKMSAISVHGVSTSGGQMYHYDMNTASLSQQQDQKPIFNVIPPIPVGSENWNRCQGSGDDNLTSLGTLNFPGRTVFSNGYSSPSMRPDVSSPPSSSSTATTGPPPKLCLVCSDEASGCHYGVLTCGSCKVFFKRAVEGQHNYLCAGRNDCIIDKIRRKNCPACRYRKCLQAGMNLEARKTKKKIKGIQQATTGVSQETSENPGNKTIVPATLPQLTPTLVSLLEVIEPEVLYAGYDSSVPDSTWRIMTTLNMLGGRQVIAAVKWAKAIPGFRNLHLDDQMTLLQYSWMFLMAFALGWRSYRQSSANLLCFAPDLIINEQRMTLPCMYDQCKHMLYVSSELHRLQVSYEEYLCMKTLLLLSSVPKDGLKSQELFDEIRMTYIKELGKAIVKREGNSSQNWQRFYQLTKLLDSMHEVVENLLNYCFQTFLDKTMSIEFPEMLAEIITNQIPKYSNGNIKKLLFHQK
Chain of Dual specificity protein kinase CLK4 (Homo sapiens) (Q9HAZ1 whole entry, looked up): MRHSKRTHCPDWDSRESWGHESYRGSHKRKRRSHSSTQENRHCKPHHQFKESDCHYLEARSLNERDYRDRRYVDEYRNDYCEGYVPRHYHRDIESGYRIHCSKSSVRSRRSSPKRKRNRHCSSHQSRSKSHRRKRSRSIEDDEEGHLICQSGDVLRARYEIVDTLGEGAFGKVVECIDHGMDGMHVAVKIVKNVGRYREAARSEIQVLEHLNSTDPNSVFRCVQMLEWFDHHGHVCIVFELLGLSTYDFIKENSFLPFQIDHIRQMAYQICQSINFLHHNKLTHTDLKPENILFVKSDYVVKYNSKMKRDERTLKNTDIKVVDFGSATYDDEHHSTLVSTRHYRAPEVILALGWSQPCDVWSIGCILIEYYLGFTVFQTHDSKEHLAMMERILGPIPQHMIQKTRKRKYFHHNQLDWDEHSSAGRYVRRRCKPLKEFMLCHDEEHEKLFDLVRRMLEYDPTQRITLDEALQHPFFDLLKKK
Chain of Lysosomal acid glucosylceramidase (Homo sapiens) (P04062 whole entry, looked up): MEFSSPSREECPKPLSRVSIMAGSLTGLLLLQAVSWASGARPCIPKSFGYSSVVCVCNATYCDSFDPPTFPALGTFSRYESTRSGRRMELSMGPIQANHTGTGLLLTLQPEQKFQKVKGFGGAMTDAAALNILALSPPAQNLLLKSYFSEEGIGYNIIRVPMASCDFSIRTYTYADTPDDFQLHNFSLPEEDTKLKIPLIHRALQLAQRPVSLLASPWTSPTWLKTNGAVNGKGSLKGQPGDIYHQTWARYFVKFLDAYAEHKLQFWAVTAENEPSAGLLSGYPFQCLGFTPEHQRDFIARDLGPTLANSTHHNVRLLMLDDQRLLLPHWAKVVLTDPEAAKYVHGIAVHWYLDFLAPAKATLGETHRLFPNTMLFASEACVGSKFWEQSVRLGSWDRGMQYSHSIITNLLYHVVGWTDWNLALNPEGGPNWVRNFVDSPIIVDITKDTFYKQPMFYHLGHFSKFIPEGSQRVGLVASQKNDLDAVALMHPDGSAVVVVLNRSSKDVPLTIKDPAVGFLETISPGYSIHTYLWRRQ
Chain of Cytochrome P450 1A2 (Homo sapiens) (P05177 whole entry, looked up): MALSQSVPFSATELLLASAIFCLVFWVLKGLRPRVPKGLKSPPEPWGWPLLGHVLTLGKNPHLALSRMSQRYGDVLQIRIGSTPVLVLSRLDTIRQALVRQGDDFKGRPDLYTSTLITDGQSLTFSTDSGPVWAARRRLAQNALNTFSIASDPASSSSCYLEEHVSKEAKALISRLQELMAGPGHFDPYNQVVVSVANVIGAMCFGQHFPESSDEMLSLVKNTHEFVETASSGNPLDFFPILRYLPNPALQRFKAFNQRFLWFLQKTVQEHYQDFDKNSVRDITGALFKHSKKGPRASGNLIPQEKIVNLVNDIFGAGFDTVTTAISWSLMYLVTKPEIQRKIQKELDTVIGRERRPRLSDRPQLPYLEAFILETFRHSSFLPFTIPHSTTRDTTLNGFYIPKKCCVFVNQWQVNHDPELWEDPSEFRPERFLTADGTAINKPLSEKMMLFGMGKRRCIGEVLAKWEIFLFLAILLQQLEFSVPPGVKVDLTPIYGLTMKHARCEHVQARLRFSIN
Chain of Ubiquitin carboxyl-terminal hydrolase 1 (Homo sapiens) (O94782 whole entry, looked up): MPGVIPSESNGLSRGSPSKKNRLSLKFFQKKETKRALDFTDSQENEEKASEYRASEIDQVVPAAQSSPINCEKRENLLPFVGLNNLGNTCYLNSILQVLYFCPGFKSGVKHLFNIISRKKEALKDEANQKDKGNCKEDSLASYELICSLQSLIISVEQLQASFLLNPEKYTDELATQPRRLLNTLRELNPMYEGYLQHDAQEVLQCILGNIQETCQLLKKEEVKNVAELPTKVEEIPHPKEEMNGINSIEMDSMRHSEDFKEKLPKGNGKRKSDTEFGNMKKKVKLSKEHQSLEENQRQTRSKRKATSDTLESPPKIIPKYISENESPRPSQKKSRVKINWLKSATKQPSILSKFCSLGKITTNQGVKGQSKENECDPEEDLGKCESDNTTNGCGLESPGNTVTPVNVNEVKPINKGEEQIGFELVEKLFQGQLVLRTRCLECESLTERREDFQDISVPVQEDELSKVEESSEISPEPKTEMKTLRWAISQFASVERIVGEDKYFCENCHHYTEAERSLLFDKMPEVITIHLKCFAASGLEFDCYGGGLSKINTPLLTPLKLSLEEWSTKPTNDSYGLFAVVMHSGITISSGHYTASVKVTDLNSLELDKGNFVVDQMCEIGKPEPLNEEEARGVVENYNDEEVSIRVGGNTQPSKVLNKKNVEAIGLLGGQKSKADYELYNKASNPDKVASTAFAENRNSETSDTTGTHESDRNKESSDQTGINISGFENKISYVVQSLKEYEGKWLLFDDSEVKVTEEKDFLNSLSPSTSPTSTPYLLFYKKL
Chain of Cytochrome P450 3A4 (Homo sapiens) (P08684 whole entry, looked up): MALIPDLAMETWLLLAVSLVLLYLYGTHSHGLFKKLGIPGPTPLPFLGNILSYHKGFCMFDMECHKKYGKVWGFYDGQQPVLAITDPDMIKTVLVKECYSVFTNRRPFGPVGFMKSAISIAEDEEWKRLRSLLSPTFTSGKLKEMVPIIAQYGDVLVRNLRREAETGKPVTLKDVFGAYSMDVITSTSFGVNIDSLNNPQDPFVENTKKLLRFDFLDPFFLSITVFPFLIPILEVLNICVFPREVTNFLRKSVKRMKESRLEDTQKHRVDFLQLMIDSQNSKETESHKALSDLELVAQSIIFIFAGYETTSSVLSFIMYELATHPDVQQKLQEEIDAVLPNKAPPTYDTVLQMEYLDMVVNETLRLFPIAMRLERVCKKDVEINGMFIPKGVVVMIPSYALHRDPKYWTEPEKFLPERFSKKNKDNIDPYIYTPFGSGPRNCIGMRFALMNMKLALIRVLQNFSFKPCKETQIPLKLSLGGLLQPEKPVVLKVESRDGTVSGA
Chain of 3',5'-cyclic-AMP phosphodiesterase 4B (Homo sapiens) (Q07343 whole entry, looked up): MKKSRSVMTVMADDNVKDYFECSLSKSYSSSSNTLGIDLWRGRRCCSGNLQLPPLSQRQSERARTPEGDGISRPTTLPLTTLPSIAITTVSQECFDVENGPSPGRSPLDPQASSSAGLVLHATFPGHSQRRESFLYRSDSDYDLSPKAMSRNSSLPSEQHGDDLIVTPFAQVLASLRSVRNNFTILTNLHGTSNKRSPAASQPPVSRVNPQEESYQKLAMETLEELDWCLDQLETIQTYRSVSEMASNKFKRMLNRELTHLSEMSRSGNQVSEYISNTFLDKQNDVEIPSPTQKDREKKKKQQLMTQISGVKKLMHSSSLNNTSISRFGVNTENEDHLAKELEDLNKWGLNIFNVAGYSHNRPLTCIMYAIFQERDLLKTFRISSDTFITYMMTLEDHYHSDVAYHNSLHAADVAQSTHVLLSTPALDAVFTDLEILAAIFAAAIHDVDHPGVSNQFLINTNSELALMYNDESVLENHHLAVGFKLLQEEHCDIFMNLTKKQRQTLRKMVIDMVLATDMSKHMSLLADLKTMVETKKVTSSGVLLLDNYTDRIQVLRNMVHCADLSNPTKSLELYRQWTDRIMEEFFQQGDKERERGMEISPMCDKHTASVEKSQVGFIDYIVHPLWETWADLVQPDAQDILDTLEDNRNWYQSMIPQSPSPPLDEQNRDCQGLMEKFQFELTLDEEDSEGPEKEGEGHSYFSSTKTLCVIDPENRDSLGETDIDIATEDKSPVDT
Chain of Cytochrome P450 2C19 (Homo sapiens) (P33261 whole entry, looked up): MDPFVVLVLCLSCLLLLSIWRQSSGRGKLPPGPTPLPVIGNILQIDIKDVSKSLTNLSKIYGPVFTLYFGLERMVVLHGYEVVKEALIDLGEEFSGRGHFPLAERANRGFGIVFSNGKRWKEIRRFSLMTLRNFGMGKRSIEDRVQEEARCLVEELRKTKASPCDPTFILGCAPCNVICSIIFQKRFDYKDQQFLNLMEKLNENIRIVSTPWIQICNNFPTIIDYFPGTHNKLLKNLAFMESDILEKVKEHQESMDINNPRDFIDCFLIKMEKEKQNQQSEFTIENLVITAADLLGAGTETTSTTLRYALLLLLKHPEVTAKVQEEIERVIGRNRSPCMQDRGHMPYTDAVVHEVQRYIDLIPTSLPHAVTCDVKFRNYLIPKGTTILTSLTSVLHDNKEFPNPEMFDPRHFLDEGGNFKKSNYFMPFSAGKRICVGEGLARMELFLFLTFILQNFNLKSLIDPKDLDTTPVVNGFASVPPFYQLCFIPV

SMILES	Potency [1]	activity change, negative = inhibition [2]	Potency [3]	activity, negative = inhibition [4]	Potency [5]	Potency [6]	outcome [7]	Potency [8]	Potency [9]	Potency [10]	Potency [11]	activity change, negative = inhibition [12]	max response [12, 19]	max response [12, 20]	Potency [13]	Potency [14]	Potency [15]	Potency [16]	Potency [17]	activity change, negative = inhibition [18]
CN(Cc1ccco1)c1ncncc1-c1ccccc1Cl	> 11.4 µM (inactive)	23.7% (inactive)	25.1 µM (active)	3.72% (inactive)	> 46 µM (inactive)	> 46 µM (inactive)	inactive	inactive	0.501 µM (active)	inactive	0.794 µM (active)	7.31% (inactive)	14.4%	19.6%	inactive	inactive	inactive	inactive	inactive	–
COCCn1c(=O)cnc2cnc(OC)nc21	> 11.4 µM (inactive)	-9.59% (inactive)	–	-10.3% (inactive)	> 9.22 µM (inactive)	> 46 µM (inactive)	inactive	inactive	–	–	–	6.21% (inactive)	19.3%	24.8%	inactive	inactive	inactive	inactive	inactive	1.87% (inactive)
c1cncc(-c2cncnc2NC2CCNCC2)c1	> 11.4 µM (inactive)	11.1% (inactive)	12.6 µM (active)	5.17% (inactive)	> 46 µM (inactive)	> 46 µM (inactive)	inactive	inactive	–	–	–	6.71% (inactive)	15.6%	20%	inactive	inactive	inactive	inactive	inactive	–
CN1CCN(c2ncc3nc(-c4cc(F)cc(F)c4)c(=O)n(C4CC4)c3n2)CC1	> 11.4 µM (inactive)	-8.53% (inactive)	15.8 µM (active)	–	> 9.22 µM (inactive)	> 46 µM (inactive)	inactive	inactive	–	inactive	–	1.65% (inactive)	12.3%	12.5%	inactive	inactive	inactive	inactive	inactive	-23.1% (inactive)
COc1ccc(-c2nc3cnc(N4CCOCC4)nc3n(C)c2=O)cc1	> 11.4 µM (inactive)	-14.2% (inactive)	–	-2.93% (inactive)	> 9.22 µM (inactive)	> 46 µM (inactive)	inactive	inactive	–	–	–	1.23% (inactive)	7.61%	5.75%	inactive	inactive	inactive	inactive	inactive	-0.157% (inactive)
